Results from PubChem BioAssay (NCATS).
Records with an inconclusive call do not appear. Some compounds were tested as several samples or in several runs, with calls that do not always agree. Calls of active or inactive are those of the source. The call rests on the fitted dose curve; in most records, active means well fitted inhibition curve with a large enough effect; inconclusive means small, poorly fitted or top-dose-only effect; inactive means flat fitted curve, though single readings scatter.

assay: Primary qHTS for inhibitors of nuclear receptor binding SET domain protein 2 (NSD2) in an isogenic RCH-ACV NSD2 p.E1099K mutant (9B) (AID 1645876); conditions: RCH-ACV (leukaemia line) NSD2 E1099K (9B) viability, CellTiter-Glo, 72 h; series mostly up to 44.9 µM; activity change, negative = viability loss: at the top concentration; further: nearly all actives have a fitted effect of over 70% in size
On the % scale 0 is the no-effect control and ±100 the full control effect; potency means the concentration at half of the fitted maximal effect.

Compound | Potency | activity change, negative = viability loss | outcome
CCOC(=O)CC(SP(=S)(OC)OC)C(=O)OCC (centres undefined) | 30.6 µM (active) and inactive |  | 
[N-]=[N+]=CC(=O)OC[C@H](N)C(=O)O |  | -1.31% (inactive) | 
O=C1CN=C(c2ccccc2)c2cc([N+](=O)[O-])ccc2N1 |  | -24.9% (inactive) | 
CCC1(CC)C(=O)C=CNC1=O |  | 4.68% (inactive) | 
C[N+]1(CCF)[C@@H]2CC[C@H]1CC(OC(=O)C(O)(c1ccccc1)c1ccccc1)C2 (some centres undefined) |  | 9.14% (inactive) | 
CC(Cc1ccccc1)NCCn1cnc2c1c(=O)n(C)c(=O)n2C (centres undefined) |  | -23.1% [at 91.9 µM] (inactive) | 
COc1cccc2c1C(=O)c1c(O)c3c(c(O)c1C2=O)C[C@@](O)(C(=O)CO)CC3OC1CC(N2CCOC(OC)C2)C(O)C(C)O1 (some centres undefined) | 0.0047 µM (active) |  | 
C#CC(O)(C=CCl)CC (centres undefined) |  |  | inactive
C[C@@H](N)[C@@H](O)c1ccccc1 |  | 8.42% (inactive) | 
COP(=S)(OC)Oc1ccc(S(=O)(=O)N(C)C)cc1 |  | -16.6% (inactive) | 
O=C1c2ccccc2C(=O)c2ccccc21 |  | -2.1% [at 17.3 µM] (inactive) | 
C=CCC1(C(C)CC)C(=O)NC(=O)NC1=O (centres undefined) |  | 3.73% (inactive) | 
CCC1(c2ccccc2)C(=O)N(COC)C(=O)N(COC)C1=O |  |  | inactive
CN1C(=O)NC(=O)C(C)(C2=CCCCC2)C1=O (centres undefined) |  | 9.12% (inactive) | 
O=C(O)c1ccc(=O)[nH]c1 |  |  | inactive
CNC(C)(C)Cc1ccccc1 |  | 5.16% (inactive) | 
Nc1ccc([As](=O)(O)O)cc1 |  | -5.93% (inactive) | 

Compound | Potency | activity change, negative = viability loss | outcome
CCN[C@H](C)Cc1cccc(C(F)(F)F)c1 |  | -12.3% [at 91.9 µM] (inactive) | 
Clc1cccc(SC2CCNCC2)n1 |  | 0.983% (inactive) | 
CCCCCCCCCC(=O)O[C@H]1CC[C@H]2[C@@H]3CCC4=CC(=O)CC[C@@H]4[C@H]3CC[C@]12C |  | -18.2% (inactive) | 
CC(C)(N)Cc1ccccc1Cl |  |  | inactive
CN1C(=O)COc2c(C(=O)NC3CN4CCC3CC4)cc(Cl)cc21 (centres undefined) | inactive |  | 
CN1CC[C@]23c4c5ccc(O)c4O[C@H]2[C@@H](O)CC[C@H]3[C@H]1C5 |  | 4.59% [at 91.9 µM] (inactive) | 
CC(C)(C)NCC(O)c1cc(Cl)c(N)c(C(F)(F)F)c1 (centres undefined) |  | 5.94% (inactive) | 
C[C@]12CC[C@H]3[C@@H](CCC4=CC(=O)CC[C@@H]43)[C@@H]1CC[C@@H]2OC(=O)CCc1ccco1 | 23.7 µM (active) |  | 
CC(C)NC(C)C |  |  | inactive
ClCCN1CCCC1 |  | -0.514% (inactive) | 
O=c1[nH]c2ccccc2n1C1CCNCC1 |  | -7.13% (inactive) | 
Nc1ccccc1 |  |  | inactive
NC1=NC(=O)C(c2ccccc2)O1 (centres undefined) |  | 2.45% (inactive) | 
CCCCCCC(=O)CCCCCC/C=C/C[C@@H](O)[C@H](O)[C@@](N)(CO)C(=O)O |  |  | inactive [at 17.3 µM]
CC[N+]1(CC)CCC(OC(=O)C(O)(c2ccccc2)c2ccccc2)C1 (centres undefined) |  | 3.46% (inactive) | 
C[C@]12CC[C@H]3[C@@H](CC[C@@]45O[C@H]4C(O)=C(C#N)C[C@]35C)[C@H]1CC[C@H]2O | 15 µM (active) |  | 
O=c1oc2ccccc2c(O)c1Cc1c(O)c2ccccc2oc1=O | 21.1 µM (active) |  | 
